Reference: PubChem BioAssay (NCI)
About 79,000 compounds went through this panel and 15% of them were active in at least one assay; those are over-represented in the sample as a whole. The source made the active and inactive calls. Cut-off read from the data, not from the text of the source: active = growth inhibition above about 70%; inactive = the rest.

Experiments:
[1] = NCI Yeast Anticancer Drug Screen. Data for the rad52 strain (AID 147);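 note: 0% = growth of vehicle-treated control cultures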; settings: S. cerevisiae rad52 mutant growth inhibition, active compounds read high
Method in brief: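 Yeast strain carrying a DNA damage repair alteration was exposed to test compounds. Growth inhibition was measured relative to vehicle-treated controls.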

[2] = NCI Yeast Anticancer Drug Screen. Data for the wt1 strain (AID 149);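 note: 0% = growth of vehicle-treated wt1 cultures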; settings: S. cerevisiae wt1 strain (SPY 50644) growth inhibition, active compounds read high
Method in brief: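 Vehicle-normalised growth inhibition; strain wt1; compound exposure.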

[3] = NCI Yeast Anticancer Drug Screen. Data for the rad50EPP+ strain (AID 151);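 note: 0% = growth of vehicle-treated control cultures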; settings: S. cerevisiae rad50 mutant strain, active compounds read high
Method in brief: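 Yeast strain carrying rad50 alteration (rad50EPP+) exposed to compounds; growth inhibition measured relative to vehicle-treated controls.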

[4] = NCI Yeast Anticancer Drug Screen. Data for the rad50 strain (AID 155);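 note: 0% = growth of vehicle-only cultures of the same strain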; settings: S. cerevisiae rad50 strain growth inhibition, active compounds read high
Method in brief: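 A DNA repair-deficient yeast mutant serves as the test organism; compound-induced growth inhibition is calculated against vehicle-treated cells.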

[5] = NCI Yeast Anticancer Drug Screen. Data for the mec2-1 strain (AID 157); settings: S. cerevisiae mec2-1 strain, active compounds read high
Method in brief: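 mec2-1 yeast strain, carrying an alteration in DNA damage repair or cell cycle control, was exposed to compounds; growth inhibition was measured relative to vehicle-treated controls.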

[6] = NCI Yeast Anticancer Drug Screen. Data for the sgs1 mgt1 strain (AID 161);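 note: 0% = growth of cultures given vehicle only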; settings: S. cerevisiae sgs1 mgt1 strain, active compounds read high
Method in brief: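 Growth of a repair-deficient yeast mutant was monitored after compound treatment and expressed as inhibition relative to vehicle-treated cultures.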

[7] = NCI Yeast Anticancer Drug Screen. Data for the CLN2oe strain (AID 163);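 note: 0% = growth of vehicle-only control cultures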; settings: S. cerevisiae CLN2oe strain, active compounds read high
Method in brief: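 Yeast cells carrying a defined cell-cycle control alteration were exposed to test compounds. Growth inhibition was scored against vehicle-treated control cultures.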

[8] = NCI Yeast Anticancer Drug Screen. Data for the cln2 rad14 strain (AID 165);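 note: 0% = growth equal to vehicle treated cultures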; settings: S. cerevisiae cln2 rad14 strain, active compounds read high
Method in brief: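 Yeast carrying cln2 and rad14 alterations (cell cycle control and DNA damage repair) were exposed to compounds. Growth inhibition was measured against vehicle-treated controls.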

[9] = NCI Yeast Anticancer Drug Screen. Data for the bub3 strain (AID 167); settings: S. cerevisiae bub3 mutant strain, active compounds read high
Method in brief: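 Inhibition values come from growth of compound-treated mutant yeast normalised to vehicle-treated controls.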

[10] = NCI Yeast Anticancer Drug Screen. Data for the wt2 strain (AID 169);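 note: 0% = growth of vehicle-treated yeast cultures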; settings: S. cerevisiae wt2 strain growth inhibition, active compounds read high
Method in brief: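 Yeast cells were exposed to test compounds, and growth inhibition was measured relative to vehicle-treated controls.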

[11] = NCI Yeast Anticancer Drug Screen. Data for the mlh1 rad18 strain (AID 175); settings: S. cerevisiae mlh1 rad18 strain growth inhibition, active compounds read high
Method in brief: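 Growth inhibition of the yeast strain was measured after compound exposure and expressed relative to vehicle-treated controls. The strain carries defined defects in DNA damage repair.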

[12] = NCI Yeast Anticancer Drug Screen. Data for the rad18 strain (AID 177); settings: S. cerevisiae rad18 mutant growth inhibition, active compounds read high
Method in brief: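 Yeast carrying a defined DNA damage repair alteration were exposed to compounds. Growth inhibition was expressed relative to vehicle-treated controls.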

[13] = NCI Yeast Anticancer Drug Screen. Data for the rad14 strain (AID 159);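 note: 0% = growth of vehicle-treated control cultures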; settings: S. cerevisiae rad14 strain growth inhibition, active compounds read high
Method in brief: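 Vehicle-treated cultures served as the baseline for growth inhibition of a DNA repair-mutant yeast strain exposed to each compound.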

[14] = NCI Yeast Anticancer Drug Screen. Data for the mlh1 strain (AID 171);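 note: 0% = growth of vehicle-treated control cultures of the same strain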; settings: S. cerevisiae mlh1 strain growth inhibition, active compounds read high
Method in brief: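 Yeast carrying a defined genetic alteration in DNA damage repair or cell cycle control were exposed to test compounds. Growth inhibition was measured relative to vehicle-treated controls.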

[15] = at 5.0 µM (retest, dose inferred, filed as 0.5)
[16] = at 50.0 µM (retest, dose inferred, filed as 5.0)

Measured: growth inhibition

Cc1cc(OCc2ccccc2)ccc1[N+](=O)[O-]
inactive: [1]; at 1.2 µM 20% | [1]; at 3.7 µM 22% | [1]; at 11.0 µM 21% | [1]; at 33.0 µM 44% | [1]; at 100.0 µM 69% | [2]; at 1.2 µM 23% | [2]; at 3.7 µM -10% | [2]; at 11.0 µM 21% | [2]; at 33.0 µM 32% | [2]; at 100.0 µM 60% | [3]; at 1.2 µM -2% | [3]; at 3.7 µM -2% | [3]; at 11.0 µM 5% | [3]; at 33.0 µM 57% | [4]; at 1.2 µM 11% | [4]; at 3.7 µM 34% | [4]; [15] 50% | [4]; at 11.0 µM 29% | [4]; at 33.0 µM 31% | [4]; at 50.0 µM 37.2% | [4]; at 100.0 µM 50% | [5]; at 1.2 µM 2% | [5]; at 3.7 µM 15% | [5]; [15] 51% | [5]; at 11.0 µM 10% | [5]; at 33.0 µM 22% | [5]; at 50.0 µM 26.9% | [6]; [15] -5% | [7]; at 1.2 µM 9% | [7]; at 3.7 µM 23% | [7]; at 11.0 µM 11% | [7]; at 33.0 µM 32% | [8]; [15] 40% | [8]; at 50.0 µM 44.1% | [9]; at 1.2 µM -16% | [9]; at 3.7 µM -11% | [9]; [15] 33% | [9]; at 11.0 µM -5% | [9]; at 33.0 µM 12% | [9]; at 50.0 µM 55.6% | [9]; at 100.0 µM 51% | [10]; at 1.2 µM -11% | [10]; at 3.7 µM -11% | [10]; at 11.0 µM -7% | [10]; at 33.0 µM 9% | [10]; at 100.0 µM 47% | [11]; [15] 42% | [11]; at 50.0 µM 18.1% | [12]; at 1.2 µM -15% | [12]; at 3.7 µM -14% | [12]; at 11.0 µM -14% | [12]; at 33.0 µM 22% | [12]; at 100.0 µM 66%
active: [3]; at 100.0 µM 75% | [4]; [16] 85% | [5]; [16] 85% | [5]; at 100.0 µM 78% | [6]; [16] 88% | [6]; at 50.0 µM 74.6% | [7]; at 100.0 µM 71% | [8]; [16] 93% | [9]; [16] 95% | [11]; [16] 84%

COC(=O)c1oc([N+](=O)[O-])c(Cl)c1Cl
active: [1]; at 1.2 µM 78% | [1]; at 11.0 µM 71% | [1]; at 33.0 µM 95% | [1]; at 100.0 µM 99% | [2]; at 33.0 µM 89% | [2]; at 100.0 µM 99% | [3]; at 1.2 µM 95% | [3]; at 3.7 µM 93% | [3]; at 11.0 µM 93% | [3]; at 33.0 µM 98% | [3]; at 100.0 µM 98% | [4]; at 1.2 µM 95% | [4]; at 3.7 µM 79% | [4]; at 11.0 µM 86% | [4]; at 33.0 µM 96% | [4]; [16] 99% | [4]; at 50.0 µM 97% | [4]; at 100.0 µM 98% | [5]; at 1.2 µM 94% | [5]; at 3.7 µM 70% | [5]; at 11.0 µM 73% | [5]; at 33.0 µM 99% | [5]; [16] 100% | [5]; at 50.0 µM 99.7% | [5]; at 100.0 µM 99% | [13]; at 1.2 µM 99% | [13]; at 3.7 µM 71% | [13]; at 11.0 µM 90% | [13]; at 33.0 µM 99% | [13]; at 100.0 µM 99% | [6]; [16] 99% | [6]; at 50.0 µM 99% | [7]; at 1.2 µM 98% | [7]; at 11.0 µM 79% | [7]; at 33.0 µM 92% | [7]; at 100.0 µM 99% | [9]; at 1.2 µM 71% | [9]; at 33.0 µM 97% | [9]; [16] 100% | [9]; at 50.0 µM 99.2% | [9]; at 100.0 µM 98% | [10]; at 11.0 µM 74% | [10]; at 33.0 µM 99% | [10]; at 100.0 µM 99% | [14]; at 1.2 µM 77% | [14]; at 11.0 µM 78%
inactive: [1]; at 3.7 µM 66% | [2]; at 1.2 µM 26% | [2]; at 3.7 µM 22% | [2]; at 11.0 µM 39% | [4]; [15] 21% | [5]; [15] 35% | [6]; [15] 36% | [7]; at 3.7 µM 45% | [9]; at 3.7 µM 41% | [9]; [15] 47% | [9]; at 11.0 µM 34% | [10]; at 1.2 µM 64% | [10]; at 3.7 µM 51% | [14]; at 3.7 µM 62%
